Compound activity: PubChem, National Center for Advancing Translational Sciences (NCATS)
Only some compounds are listed: those with a hit (about 1.2% of all), similar ones and a draw of the others.
GoLoco inh red: RGS12 GoLoco-Gai1 interaction inhibition | Potency, µM (doses to about 61.6 µM), inactives show top-dose activity, negative = inhibition, most hits filed as inhibitors | Gai1:RGS12 GoLoco peptide FP, rhodamine, 10 min | 230,000 tested, 0.44% active; active = well fitted inhibition curve with a large enough effect, not every such curve was filed as active; inactive = no such curve, though single readings can be large or run the other way; note: nearly all actives have a fitted effect of over 30% in size
Target sequence (P63096 whole entry, looked up): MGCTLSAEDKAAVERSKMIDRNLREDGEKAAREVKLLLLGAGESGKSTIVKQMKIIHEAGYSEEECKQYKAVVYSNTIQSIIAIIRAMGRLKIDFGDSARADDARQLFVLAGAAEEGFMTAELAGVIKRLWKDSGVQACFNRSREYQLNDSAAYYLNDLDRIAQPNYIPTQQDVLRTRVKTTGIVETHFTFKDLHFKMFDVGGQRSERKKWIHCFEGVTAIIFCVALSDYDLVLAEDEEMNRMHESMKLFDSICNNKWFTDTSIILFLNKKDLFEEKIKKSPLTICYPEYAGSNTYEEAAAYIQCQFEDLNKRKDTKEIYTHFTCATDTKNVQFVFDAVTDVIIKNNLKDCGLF
TRb-SRC2 inh: inhibitors of human thyroid hormone receptor beta-SRC2 interaction | 280,000 tested, 0.065% active | Potency, µM (titrated, usually from 106 µM), inactives show at the highest dose activity change, negative = inhibition, actives largely listed as inhibitors | TRbeta-SRC2 peptide binding, fluorescence polarization; receptor liganded with 1 µM T3 | P10828;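 note: plate controls were bound peptide for no effect and peptide without receptor for full effect; nearly all actives have a fitted effect of over 50% in size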
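Quantitative HTS by FP: 0.6 uM TRb LBD, 20 nM labeled SRC2 20-mer, 1 uM T3, 5% DMSO; 5 hr ambient incubation; % activity per concentration and potencies from concentration series.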
VDR inhibitor: blocks the human vitamin D receptor. Potency, µM, for inactives: max response, negative = inhibition, most hits filed as inhibitors. VDR-SRC2-3 peptide fluorescence polarization, 2 h. 400,000 tested, 0.93% active
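The screen uses fluorescence polarization to detect compounds that interfere with recruitment of the SRC2-3 coactivator peptide to VDR; plates are read after 2 h at room temperature.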
GCN5L2 inh: inhibitors of human GCN5L2 histone acetyltransferase. GCN5L2 HAT assay, ThioGlo1 CoA-SH fluorescence. Q92830. Potency, µM (highest dose often 58.9 µM), for the others: at the top dose activity change, negative = inhibition, actives largely listed as inhibitors. 390,000 tested, 0.21% active. AID 504327
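GCN5L2 (20 nM) in 50mM HEPES pH 7.5, 0.1mM EDTA, 0.01% Tween-20 preincubated 15 min with compounds at room temperature. Reaction started with H3(1-25) 75uM, acetyl-CoA 70uM, ThioGlo1 50uM; CoA-thiol fluorescence (Ex340/Em540) read at 0 and 20 min.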
TexasRed fluor: counter-screen for TRb-SRC2 inhibitors: fluorescence interference. TRb/SRC2 Texas Red total fluorescence interference. Potency, µM (highest dose often 106 µM), without a hit: at the highest dose fluorescence change, negative = quenching. 280,000 tested, 0.29% active; active = well fitted curve in either direction with a large enough effect; inconclusive = small, poorly fitted or top-dose-only effect
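Flags fluorescent or light-absorbing compounds by total fluorescence, S + 2P, at 555 nm excitation and 632 nm emission. Mixture: 20 nM Texas Red SRC2 peptide, 0.6 uM human TRb LBD, 1 uM T3, 5% DMSO; compound exposure 5 h at ambient temperature.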
An asterisk follows results filed as active; ? = inconclusive; · = no result shown; [ ] = dose if it differs, or a comment. Unless noted, calls come from the whole dose curve; as a rule, active = well fitted curve in the direction sought with a large enough effect; inconclusive = small, poorly fitted or top-dose-only effect, or another doubt; inactive = no such curve, though single readings can be large; an effect the other way counts as inactive or inconclusive. Unless noted, % is set by controls: 0 for no effect and ±100 for the full control effect; potency is the fitted concentration of half-maximal effect.

SMILES	GoLoco inh red	TRb-SRC2 inh	VDR inhibitor	GCN5L2 inh	TexasRed fluor
CCCc1nc2sc3c(c2c(=O)[nH]1)CCCC3	10%	-6%	79µM*	-1%	-1%
CC1=CC(=O)CC(C)(C)C1	·	-2%[201 µM]	·	·	-3%[201 µM]
Cc1oc2c(c1C(=O)N1CCC(C)CC1)C(=O)c1ccccc1C2=O	-16%	8%	-5%	1%	-1%
CCn1c(-c2ccccc2)c(C(=O)CCl)c2ccccc21	2%	4%	?	-8%	-2%
Cc1ccc(C(=O)Nc2ccc(S(=O)(=O)O)c3cc(S(=O)(=O)O)cc(S(=O)(=O)O)c23)cc1NC(=O)c1cccc(NC(=O)Nc2cccc(C(=O)Nc3cc(C(=O)Nc4ccc(S(=O)(=O)O)c5cc(S(=O)(=O)O)cc(S(=O)(=O)O)c45)ccc3C)c2)c1	117%	18%	22µM*	?	-6%
CC(C)(C)OC(=O)[C@H](C1N[C@@H](C(=O)O)C(C)(C)S1)N1C(=O)c2ccccc2C1=O (some centres not stated)	0%[14.2 µM]	·	·	·	·
CC(=O)c1[nH]c(C)c(C(=O)NCc2ccc(Cl)cc2)c1C	·	-25%	3%	-10%	1122µM*[quencher]
Oc1ccc(O)c2c1C1c3ccccc3C2c2ccccc21	·	·	·	-7%	·
COc1ccc(N2CCN(CCC(=O)c3ccc4ccccc4c3)CC2)cc1	·	·	71µM*	-6%	·
O=c1c(C(c2ccc(O)cc2)c2c(O)nc3n(c2=O)CCS3)c(O)nc2n1CCS2	-1%	-4%	?	-4%	-2%
COc1cc(CNc2ccc(N3CCCC3)cc2)ccc1OCc1ccccc1F	-3%	-3%	79µM*	-2%	-4%
N#CC1=C(S)N(c2ccccc2)C(c2ccco2)NC1=O (configuration not stated)	-9%	-10%	-7%	-14%	-3%
O=C(NCCO)c1ccc(Oc2ccc(C(F)(F)F)cc2[N+](=O)[O-])cc1	3%	-5%	11%	1%	-1%
Cc1ccc(N=C2NC(=O)/C(=C/C=C/c3ccco3)S2)cc1	25%	?	?	-7%	40µM*[quencher]
Cc1cc(C)nc(SC2=CS(=O)(=O)c3ccccc32)n1	8%	-13%	-1%	-4%	1%
O=C(/C=C/c1ccccc1)CCN1CCOCC1	·	·	40µM*	·	·
Oc1c(Cl)cc(Cl)cc1C=Nc1ccc(N2CCOCC2)cc1	·	·	45µM*	-13%	·
CN(C)CC(O)Cn1c2ccc(Br)cc2c2cc(Br)ccc21 (configuration not stated)	6%	7%	?	?	-1%
O=C(NCCc1ccccc1)c1ccc2c(=O)[nH]c3c(C(=O)NCC4CCCO4)sc(=S)n3c2c1 (configuration not stated)	·	·	79µM*	?	·
COCC(=O)Nc1ccc(OC)c(Cl)c1	6%	-8%	-10%	-4%	1%
O=S(=O)(c1ccc(F)cc1)N1CCN(c2nc(-c3cccs3)nc3ccccc23)CC1	·	·	-16%	·	·
C[N+](C)(C)CCC(=O)N1C/C(=C/c2ccccc2)C(=O)/C(=C\c2ccccc2)C1	·	·	79µM*	·	·
C[C@]12CC[C@@H]3c4ccc(O)cc4CC[C@H]3[C@H]1CC[C@H]2O	·	12%[201 µM]	·	·	1%[201 µM]
Cc1ccc(-n2c(N)c(C(=O)N3CCCCC3)sc2=S)cc1	-8%	0%	?	-21%[0.501 µM]	-4%
CS(=O)(=O)Nc1ccc(Nc2c3ccccc3nc3ccccc23)cc1	2%[14.2 µM]	·	·	·	·
SMILES	GoLoco inh red	TRb-SRC2 inh	VDR inhibitor	GCN5L2 inh	TexasRed fluor
O=S(=O)(/N=C/c1c(O)ccc2ccccc12)c1cccs1	-7%	28µM*	·	-10%	?
COc1cc(C)c(CC/C(C)=C/C=C/C(C)=O)c(C)c1C	4%	6%	79µM*	·	-1%
COc1ccc(C2NC(=O)C(C#N)=C(S)N2c2ccc(C)cc2)cc1OC (configuration not stated)	-6%	-1%	32µM*	-5%	-11%
Cc1cc(C)cc(OC(=O)CS(=O)c2ccc(C(F)(F)F)cc2[N+](=O)[O-])c1 (configuration not stated)	3%	-7%	20µM*	-9%	-2%
CCOc1cc(CNc2ccc(O)cc2)cc(Br)c1OCc1ccccc1F	-23%	32µM*	79µM*	-9%	?
C=C(CCC(=O)c1ccccc1)C(=O)c1ccccc1	-6%	-8%	45µM*	2%	10%
Cc1cc(S(=O)(=O)ON2C(=O)c3ccccc3C2=O)ccc1F	·	·	32µM*	-1%	·
O=C(c1ccc(Cl)cc1)c1ccc(CN2C(=O)c3ccccc3C2=O)o1	9%	5%	4%	1%	0%
COc1cccc(C(C2C(=O)CC(C)(C)CC2=O)C2C(=O)CC(C)(C)CC2=O)c1	·	·	?	-2%	·
CCOC(=O)C1=C(C)NC(=O)N[C@@H]1c1coc2cc(C)cc(C)c2c1=O	3%[14.2 µM]	·	·	·	·
Cc1c(-c2ccccc2)c(=O)oc2cc(O)ccc12	·	·	-8%	-10%	·
Cc1ccc(S(=O)(=O)N(C(=O)c2ccco2)c2cc3sc(=O)oc3c3ccccc23)cc1	0%	-4%	20µM*	?	-5%
Cc1ccc(CNc2ncnc3onc(-c4ccc(F)cc4)c23)cc1	·	-19%	20%	-2%	0.089µM*[quencher]
Cc1cc(-c2ccc(N=Nc3c(S(=O)(=O)O)cc4cc(S(=O)(=O)O)cc(N)c4c3O)c(C)c2)ccc1N=Nc1c(S(=O)(=O)O)cc2cc(S(=O)(=O)O)cc(N)c2c1O	·	·	?	11µM*	·
Cc1ccc(-c2[nH]ncc2CNCc2ccc(CN(C)C)cc2)cc1	·	·	-15%	·	·
COc1cccc(S(=O)(=O)N2CCN(c3nc(-c4cccs4)nc4ccccc34)CC2)c1	·	·	17%	·	·
Cc1cc(C)c2c(=O)n(CC(=O)NC3CCCC3)sc2n1	3.5µM*	-1%	10µM*	?	-4%
CO[Si](OC)(OC)c1ccccc1	·	-4%[201 µM]	·	·	0%[201 µM]
COc1ccc(CN2CCN(c3nc4ccccc4s3)CC2)cc1	·	·	-5%	-2%	·
CN(C)Cc1ccccc1-c1cc(Nc2ccccc2)ncn1	6%	-5%	5%	-3%	-1%
COc1cccc(N2CCN(C(=O)Cn3c(-c4cccs4)cc4ccccc43)CC2)c1	·	?	7%	-13%	40µM*[quencher]
COc1ccc(-c2nc(=S)[nH][nH]2)cc1	-1%	-5%	79µM*	?	0%
COc1cc2c(cc1OC)C(/C=C/c1ccc(OC)c(OC)c1OC)=NCC2	-1%	4%	50µM*	·	-4%
CO[C@H]1COC(=O)C/C=C\[C@H](C)[C@@H](OC)COC(=O)[C@@H](C)COC(=O)C/C=C\[C@@H]1C	·	-1%[11.2 µM]	·	·	-1%[11.2 µM]
